Measurements published in PubChem BioAssay AID1159580 (chemical genetic matrix, 2015).
Hit rate of the full screen: of about 5,500 compounds, about 2,000 (36%) were called active. Roughly 18% stayed inconclusive and do not appear here. No stated cut-off is given here; in the data, active means normalized growth mostly below about 0.91 (no sharp cut-off); inconclusive means no clear call, values can overlap the other calls; inactive means mostly above about 0.92. The list shows a part of the results.

Assay: chemical genetic growth profiling, strain panel (AID 1159580);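 further: tested at 20 µM; growth read once vehicle control cultures reached saturation at 30 °C; 1 = growth at the plate median or of vehicle wells; lower values mean less growth of the strain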
Conditions: S. cerevisiae deletion strains, growth OD

Measured: normalized growth

O=C(O)CP(=O)(O)O
inactive: locus YAL040C, strain CLN3, active compounds read low 1 | locus YCL061C, strain MRC1 (second series), active compounds read low 1 | locus YDR363W, strain ESC2, active compounds read low 1.01 | locus YER002W, strain NOP16, active compounds read low 1.01 | locus YGR229C, strain SMI1, active compounds read low 1.02 | locus YNL175C, strain NOP13, active compounds read low 1.02 | locus YNL197C, strain WHI3, active compounds read low 1.01 | locus YNL224C, strain SQS1, active compounds read low 0.993 | locus YNL322C, strain KRE1, active compounds read low 1.01 | locus YOR083W, strain WHI5 (second series), active compounds read low 1.01
